Here are results for 17 molecules from publication PMC12136788.

The chains are these.
T1: UNK ZnF1-3 (human, UniProt Q9C0B0 31-174)
T1 sequence: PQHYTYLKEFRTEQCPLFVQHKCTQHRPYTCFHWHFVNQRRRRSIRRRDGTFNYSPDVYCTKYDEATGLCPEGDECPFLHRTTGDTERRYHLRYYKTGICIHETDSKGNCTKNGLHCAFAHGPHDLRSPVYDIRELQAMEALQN

B1: 168352429_168352549_4431_CDS_ENSG00000130396_ENST00000400822|human|control|control (ssRNA)
RNA: GGGAGUUCUACAGUCCGACGAUCAAUGUACUGCAAGUCUCUGCGCUCGAUCGUGCGGGGCUGCUGCUGAGGCUGCAGCUCCCGAAUGACUGUUUCCUGUGGCCGCUGGAGUGUGGAAGGCUUUUCGGGCUUCAUCUGCUGUGCCAACAGAGGAUUGAGCAUCA
B2: chr2:201681052:201681053:+_ENSG00000082153_ENST00000409600|hu_hu|FALSE|FALSE (ssRNA)
RNA: GGGAGUUCUACAGUCCGACGAUCUUUUACUUCAUCUUCAAAACCUUUCUCCAGGUAUUUGUAGCGCCUGAUUAACUUGUUAAAAACCUGAGCAAAUGCUUGCAUGGUCUCUAGAUCUUCUUGGGCUGCAAACACGCAGACAUCCAACAGAGGAUUGAGCAUCA
B3: 5253780_5253900_1103_CDS_ENSG00000029725_ENST00000262477|human|control|control (ssRNA)
RNA: GGGAGUUCUACAGUCCGACGAUCAACUUGUCGGAGCUGUUCUGAAGUUAGCACAAUCUCCAUUCGCUGCAUGUCUCUCAUCAGUAAACGCUGAGAUUCCAGAAACUGGUCAUUGGCCUUCUGCCACGUAUGUUUUAACUGGUUCAACAGAGGAUUGAGCAUCA
B4: chr22:32879901:32879902:+_ENSG00000100225_ENST00000397426|hu_mus|hu_hu_hu_mus_False|48_98 (ssRNA)
RNA: GGGAGUUCUACAGUCCGACGAUCCUCUUCCAUACUCGCAUUAUCUUGAAUUGACUCAGCUUCAACAUUUUGACUAGGCCCUUCCAUACUGUCGUCAGUCCAGGCAUCAAAUGGGGUGGCCUGUCCUUGGGAUGAAUCAGUCCCCAACAGAGGAUUGAGCAUCA
B5: chr17:56552419:56552420:-_ENSMUSG00000013236_ENSMUST00000086828|mus_mus|mus_mus_mus_hu_False|78_88 (ssRNA)
RNA: GGGAGUUCUACAGUCCGACGAUCAAAAAAUACACUAUUUAAAAAAAAAAGAAAAAAAGAAAAAGAAGUUACACUGAGAGUUUUAAAAGAAAGCUGGAUUCUGGUCCCAGCCCAGUGUCCCCAGGCUGCAGAGCGGGGAGGAGCCAACAGAGGAUUGAGCAUCA
B6: chr17:56552419:56552420:-_ENSMUSG00000013236_ENSMUST00000086828|mus_mus|mus_mus_mus_hu_False|58_78 (ssRNA)
RNA: B5 RNA with A48U, A49G, G50A, A53U, A54G, A55U, A56C, G77C, G79C, U81A
B7: chr17:56552419:56552420:-_ENSMUSG00000013236_ENSMUST00000086828|mus_mus|mus_mus_mus_hu_False|1_78 (ssRNA)
RNA: B5 RNA with A48U, A49G, G50A, A53U, A54G, A55U, A56C, A138C, G139A, C143G
B8: chr17:56552419:56552420:-_ENSMUSG00000013236_ENSMUST00000086828|mus_mus|mus_mus_mus_hu_False|78_98 (ssRNA)
RNA: B5 RNA with U38A, U39A, A48U, A49G, G50A, A53U, A54G, A55U, A56C
B9: 86747786_86748123_1683_CDS_ENSMUSG00000035671_ENSMUST00000039480|mouse|control|control (ssRNA)
RNA: GGGAGUUCUACAGUCCGACGAUCGUGCUGGUAGGCCAGCUUUCGCUUCUCUGGGGCUGAGUCUGGGAAAAGAGAGUGAGGCUCCUCCUCCAGGCGACAGGCCUCCAGCAGUGCCCUGCAGAGGCAGCCAAUGGGAUCCAGGGGCAACAGAGGAUUGAGCAUCA
B10: chr11:77336104:77336105:-_ENSG00000074201_ENST00000525064|hu_mus|hu_hu_hu_mus_False|68_98 (ssRNA)
RNA: GGGAGUUCUACAGUCCGACGAUCCUCACACAUUGCUGUGAACAUUGCCUCCAAUGCUGACUUAUCACUAGGCACAAAUCGAAAUUCAGAAAUGGGUUCAACAUCAUCAUUGUCUUCCUCAUCUUCAUCAGAGAGAGGUUCUUUCAACAGAGGAUUGAGCAUCA
B11: chr16:5009651:5009652:-_ENSMUSG00000022540_ENSMUST00000023191|mus_hu|FALSE|FALSE (ssRNA)
RNA: GGGAGUUCUACAGUCCGACGAUCUGCAGGGAGACGGUGAAGUAGACCAGGGCGUCGUUGAGCCAGGGGAUCACGCACUCCACUUUGUGCACGUGGCUCACCUCCAGGCGCUGAGAGCCCCACUCGAACAUGGCCCCAGGGCUACAACAGAGGAUUGAGCAUCA
B12: 133220860_133220980_1226_CDS_ENSMUSG00000043257_ENSMUST00000062118|mouse|control|control (ssRNA)
RNA: GGGAGUUCUACAGUCCGACGAUCGUAUAUUAGAGGAAGGUCCCAGGAGCACCAUGGGGGUGCAUUUUCUCCUGCAAGCCGGUAGCCUUUGUCGGCAGCUAGCUGCAGCAAGGGCUCAGGGAUGGAGGGGGCUGAGCCUGGUGACAACAGAGGAUUGAGCAUCA
B13: chr7:141441981:141441982:+_ENSG00000106028_ENST00000265304|hu_mus|hu_hu_hu_mus_False|48_88 (ssRNA)
RNA: GGGAGUUCUACAGUCCGACGAUCCUCAUGUCUUACAAACUGACGAAGUACCUGUAACACAGGUCUUCGAAACAUGGCUUCUGUUUUCUUUUCUUACUAAUCUUUAGGCUUUUCCUAAAGGAAAGAAAGAAAAGAGAAAAAUGACAACAGAGGAUUGAGCAUCA
B14: chr17:56552419:56552420:-_ENSMUSG00000013236_ENSMUST00000086828|mus_mus|mus_mus_mus_hu_False|78_78 (ssRNA)
RNA: B5 RNA with A48U, A49G, G50A, A53U, A54G, A55U, A56C
B15: chr17:56552419:56552420:-_ENSMUSG00000013236_ENSMUST00000086828|mus_mus|mus_mus_mus_hu_False|48_78 (ssRNA)
RNA: GGGAGUUCUACAGUCCGACGAUCAAAAAAUACACUAUUUAAAAAAAAUGAAAUGUCAGAAAAAGAAGUUACACUGAGAGUUUUAAAAAAAAAUAAGAUUCUGGUCCCAGCCCAGUGUCCCCAGGCUGCAGAGCGGGGAGGAGCCAACAGAGGAUUGAGCAUCA
B16: chr17:56552419:56552420:-_ENSMUSG00000013236_ENSMUST00000086828|mus_mus|mus_mus_mus_hu_False|38_78 (ssRNA)
RNA: GGGAGUUCUACAGUCCGACGAUCAAAAAAUACACUAUUUAAAAAAAAUGAAAUGUCAGAAAAAGAAGUUACACUGAGAGUUUUAAAAGAAAGCUGGAAAAAAAAUGCAGCCCAGUGUCCCCAGGCUGCAGAGCGGGGAGGAGCCAACAGAGGAUUGAGCAUCA
B17: chr17:56552419:56552420:-_ENSMUSG00000013236_ENSMUST00000086828|mus_mus|mus_mus_mus_hu_False|18_78 (ssRNA)
RNA: GGGAGUUCUACAGUCCGACGAUCAAAAAAUACACUAUUUAAAAAAAAUGAAAUGUCAGAAAAAGAAGUUACACUGAGAGUUUUAAAAGAAAGCUGGAUUCUGGUCCCAGCCCAGUGGCAGGCAGGGGCAGAGCGGGGAGGAGCCAACAGAGGAUUGAGCAUCA

Changes are numbered by the printed parent chain. In all, about 24,000 sequences were measured (“enrichment r”: median about 0.99, highest 2% from about 3.7 on). What follows is part of a selection rich in the highest values, with near analogues and random picks from the rest.

The experiment addresses T1, UNK ZnF1-3. In words: nsRBNS (natural sequence RNA bind-n-seq); RBNS binding buffer (assumed for nsRBNS): 25 mM Tris pH 7.5, 150 mM KCl, 3 mM MgCl2, 0.01% Triton X-100, 500 ug/ml BSA, 20 U/ml SUPERase-In, 4 C; UNK is unkempt and MSI1 is Musashi-1; names of the RNAs are library labels; protein concentration not given here; high values mean tight binding.
B1 returned a binding signal of 0.667 enrichment R. In the case of B2 it was 0.452 enrichment R; in that of B3, 0.594 enrichment R. In the case of B4 it was 0.919 enrichment R; in that of B5, 12.6 enrichment R.

In turn, B6 had a binding signal of 8.52 enrichment R. In turn, B7 gave a binding signal of 3.68 enrichment R. B8 returned a binding signal of 8.48 enrichment R. In the case of B9 it was 0.778 enrichment R; in that of B10, 0.885 enrichment R; in that of B11, 0.75 enrichment R. B12 registered a binding signal of 1.08 enrichment R. In the case of B13 it was 0.351 enrichment R; in that of B14, 4.51 enrichment R; in that of B15, 9.32 enrichment R. B16 returned a binding signal of 9.26 enrichment R.

B17: the binding signal was found to be 3.82 enrichment R.
